Hits are enriched below; roughly 2.9% of the tested compounds scored in any of these assays.
EP2 antag – inhibitors of human EP2 prostaglandin E2 receptor | P43116 | C6 glioma cells expressing human EP2, cAMP TR-FRET; cells stimulated with saturating PGE2 | inhibition, % at 25 µM | actives 0.52% (n = 260,000) | AID 1422;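 active = percent inhibition above 40 after rounding to a whole number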;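 also: rat C6 glioma host cells with rolipram phosphodiesterase inhibitor present; the protocol text gives 20 µM as final concentration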
Target sequence (P43116 whole entry, looked up): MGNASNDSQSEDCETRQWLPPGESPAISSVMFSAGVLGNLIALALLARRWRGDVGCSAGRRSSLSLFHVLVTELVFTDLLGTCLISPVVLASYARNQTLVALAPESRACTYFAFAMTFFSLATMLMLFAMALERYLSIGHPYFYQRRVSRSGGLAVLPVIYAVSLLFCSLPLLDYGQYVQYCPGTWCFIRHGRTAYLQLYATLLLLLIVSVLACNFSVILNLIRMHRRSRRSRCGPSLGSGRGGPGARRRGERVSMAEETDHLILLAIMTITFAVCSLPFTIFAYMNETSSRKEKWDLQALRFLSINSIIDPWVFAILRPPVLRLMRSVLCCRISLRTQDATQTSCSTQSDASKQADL
EP2 modulator – modulators of human EP2 prostaglandin E2 receptor. induction, % at 25 µM. EP2-expressing cells, cAMP HTRF FRET, PGE2 co-stimulation. actives 0.83% (n = 260,000);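 active = compounds whose cAMP rise, as percent of the full-agonist control response, exceeds 60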;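 also: rat C6 glioma line stably carrying human EP2 under a CMV promoter; the protocol text gives 20 µM as final concentration; 100% = response of wells given 1 µM PGE2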
PG9 binder – PG9 antibody binding by small molecule; actives 0.43% (n = 360,000); AID 624416; TR-FRET gp120-PG9 antibody binding; inhibition, % at 6.7 µM; in the data active = inhibition above about 8.5%
RAM network inh – yeast RAM network inhibition | AID 868 | S. cerevisiae dse1pr::URA3 reporter, 5-FOA growth OD615, 2 d; analog-sensitive cbk1-as2 kinase mutant strain | inhibition, % at 50 µM | actives 1.8% (n = 190,000);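 active = inhibition above a set limit, 3 SD over mean compound inhibition, cut at about 8.4% in these data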;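 also: 0% = DMSO-only wells with no growth and 100% = 10 µM 1-NA-PP1 full growth; inhibition rescues growth on 5-FOA so higher OD means more RAM inhibition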
Rev-erbA mod – modulators of human Rev-erb alpha DNA binding; P20393; Rev-erbα–FITC-DNA binding, fluorescence polarization, 90 min; activity, % at 10 µM; actives 0.79% (n = 370,000); AID 1259318;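 active = activity above about 14%, limit read from the data; passing the limit was not always enough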;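 also: 0% = DMSO wells with 35 nM protein and 100% = DMSO wells with 750 nM protein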
SKN-1 block – blocks SKN-1 activity in C. elegans; C. elegans VP596 Pgst-4::GFP/RFP ratio, acrylamide-induced, 24 h; inhibition, % at 21.8 µM; actives 0.49% (n = 360,000);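 active = interference check ratio from 0.5 to 1.5 plus GFP to RFP signal ratio inhibition reaching or exceeding a fixed threshold, cut at about 30% in these data, passing the limit was not always enough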
PG9 binder conf – confirmation of small molecules binding HIV-1 gp120 antibody PG9. actives 90% (n = 1,500). TR-FRET PG9 antibody binding, biochemical. inhibition, % at 6.7 µM. shares compounds with PG9 binder. AID 651571; in the data active = inhibition above about 9%
PGV04 counter – counter-screen for PG9 binders: binding control antibody PGV04; shares compounds with PG9 binder; TR-FRET PGV04 antibody-gp120 binding, biochemical; inhibition, % at 6.7 µM; actives 95% (n = 1,500); AID 651604; in the data active = inhibition above about 9.5%
PG9 bind DR – PG9 antibody binding, dose response; shares compounds with PG9 binder; TR-FRET PG9 antibody-gp120 binding inhibition; IC50, µM; 95 tested, under 10 active; in the data active = IC50 below about 10 µM
PGV04 binding DR – PGV04 binding, dose response counter-screen | actives 20% (n = 95) | TR-FRET binding to control antibody PGV04 | shares compounds with PG9 binder | IC50, µM | AID 651937
PG126 binding DR – binds control antibody PG126 in PG9 counter-screen; IC50, µM; TR-FRET binding to antibody PG126, counterscreen; AID 651939; actives 20% (n = 95); shares compounds with PG9 binder
NR1D1 mod conf – Rev-erb alpha (human) modulation, hit confirmation. shares compounds with Rev-erbA mod. Rev-erb alpha FITC-DNA binding, fluorescence polarization, 90 min. activation, % at 25 µM. actives 61% (n = 3,000). AID 1259319;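 active = activation at or above a set limit, or at least 3 SD above the negative control mean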;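 also: 0% = 35 nM protein with DMSO and 100% = 750 nM protein high control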
RORg DNA counter – RORgamma DNA-binding activity, dose-response counter-screen | shares compounds with Rev-erbA mod | purified RORgamma protein-FITC-DNA binding, fluorescence polarization | IC50, µM | actives 8% (n = 910) | AID 1259320;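 active = Compounds whose fitted half-maximal concentration for disrupting protein-DNA binding is below 10 micromolar; the record names Rev-erb in its text, so the target is in doubt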
Numbers without * were called inactive; i = inactive; . = not tested or not shown. Rule as the data show it, unless noted: active = IC50 below about 9 µM; inactive = the rest.

SMILES	EP2 antag	EP2 modulator	PG9 binder	RAM network inh	Rev-erbA mod	SKN-1 block	PG9 binder conf	PGV04 counter	NR1D1 mod conf	others
COCCCNC(=O)N1CCOCC1	8	-9	.	.	.	.	.	.	.
COc1ccc(-n2ncc3c(=O)n(CC(=O)NCCc4ccc(OC)c(OC)c4)cnc32)cc1	14	1	.	.	.	.	.	.	.
Cc1cccc(NC(=O)C2CCCN(S(=O)(=O)c3cccc4nsnc34)C2)c1 (stereo not drawn)	7	-11	65*	3	155*	11	64*	58*	79*	PG9 bind DR=4.3*;PGV04 binding DR=3.9*;PG126 binding DR=4.3*;RORg DNA counter=>40
CCCCOc1cc(C(=O)NCCN(CC)CC)c2ccccc2n1	16	-23	-1	0	-5	10	.	.	.
COc1ccc(NC(=O)c2sc3cc(C(F)(F)F)cnc3c2-c2cccs2)cc1	14	29	9.6*	7	112*	14	18*	71*	73*	RORg DNA counter=>40
Cc1ccc(Sc2ccc(NC(=O)c3ccc(S(C)(=O)=O)cc3Cl)cc2)cc1	33	57	48*	4	46*	2	41*	62*	22*
O=C1SCC(c2ccccc2)S1 (stereo not drawn)	3	9	.	.	.	.	.	.	.
CC(C(=O)NC1CC2(CCCC2)Oc2ccccc21)n1ncc2ccccc2c1=O (stereo not drawn)	9	-24	.	.	.	.	.	.	.
CCOc1ccc(CN2CCN(C(=O)c3ccc(OC)c(OC)c3)CC2)cc1	6	-28	.	.	.	.	.	.	.
COc1cc(CN(CCCn2ccnc2)Cc2ccccc2C)cc2c1OCO2	9	14	.	.	.	.	.	.	.
Cc1sc2nc(SCC(=O)NCc3ccco3)n(-c3ccccc3)c(=O)c2c1C	15	34	51*	2	102*	2	58*	75*	85*
COC(=O)c1ccc(C2C(C#N)=C(N)OC(C)=C2C(=O)OC(C)C)cc1 (stereo not drawn)	12	-1	.	.	.	.	.	.	.
CC(=O)c1ccc(NC(=O)C(C)n2c3ccccc3c3nc(=O)cc(C)n32)cc1 (stereo not drawn)	5	22	9.5*	.	21*	-1	14*	15*	9
Cc1cc2nc(-c3ccc(SCC(=O)Nc4ccc(S(=O)(=O)N5CCCC5)cc4)nc3)[nH]c2cc1C	19	3	16*	1	31*	15	8	27*	32*
N#Cc1c(N)nc(SCC(=O)NCCc2ccccc2)c(C#N)c1-c1cccs1	.	-104	40*	3	52*	26	38*	62*	43*	RORg DNA counter=>40
Cc1cc2c(s1)c1cnn(CC(=O)NCCc3ccccc3)c(=O)c1n2C	23	-13	37*	1	307*	.	49*	50*	352*
Cc1cccc2cc(CN(Cc3ccc(F)cc3)C(=O)c3ccncc3)c3nnnn3c12	13	4	.	.	.	.	.	.	.
Cc1sc2nc(SC(C)C)nc(N)c2c1C	12	17	11*	4	49*	2	8.8*	13*	41*	RORg DNA counter=>40
CC(=O)Nc1nnc(SCC(=O)c2ccc3c(c2)Cc2ccccc2-3)s1	13	61*	10*	6	55*	9	21*	49*	18*
Cc1sc2nc(Cc3ccccc3)[nH]c(=O)c2c1-c1ccccc1	11	18	35*	4	70*	10	44*	65*	87*	RORg DNA counter=i
COc1cccc(C(=O)N(Cc2cccnc2)Cc2cc3cc(C)ccc3n3nnnc23)c1	16	-13	.	.	.	.	.	.	.
COc1ccc(C(=O)Nc2nc3ccccc3s2)cc1	.	.	-1	.	1	-8	.	.	.
CCOC(=O)c1sc(NC(=O)CN(CC)CC)c(C(=O)OCC)c1C	14	-10	17*	1	43*	9	1	3	11
CCCNC(=O)c1ccc2c(=O)n3c(-c4ccc(C)cc4)csc3nc2c1	22	-4	24*	.	26*	-4	37*	68*	24*
Cc1cccc(NC(=O)CSc2nnnn2-c2ccc3c(c2)OCO3)c1	8	-55	.	.	.	.	.	.	.
SMILES	EP2 antag	EP2 modulator	PG9 binder	RAM network inh	Rev-erbA mod	SKN-1 block	PG9 binder conf	PGV04 counter	NR1D1 mod conf	others
O=C(Nc1ccc2oc(-c3cccc(F)c3)nc2c1)c1ccccc1F	11	-5	16*	4	82*	11	40*	59*	42*	RORg DNA counter=>40
O=C(Nc1ccc(F)cc1)c1cc2cc(Cl)ccc2[nH]1	.	.	11*	.	43*	12	13*	21*	7
Cc1ccc(-c2nnn(CC(=O)N(c3ccc(F)cc3)C(C(=O)NC(C)(C)C)c3ccco3)n2)o1 (stereo not drawn)	15	27	-2	6	0	-8	.	.	.
CCc1nc(SCC(=O)NCc2ccco2)c2c3c(sc2n1)CCCC3	8	26	57*	3	46*	-21	42*	64*	55*	RORg DNA counter=>40
COc1cc(C2C(C#N)=C(N)Oc3n[nH]c(C)c32)ccc1OCc1cccc(C)c1 (stereo not drawn)	11	-41	.	.	.	.	.	.	.
CCOc1cc(OCC)c(C2C(C#N)=C(N)Oc3n[nH]c(C)c32)cc1Br (stereo not drawn)	7	-72	.	.	.	.	.	.	.
CN1CCN(c2nc(-c3cccnc3)nc3ccccc23)CC1	11	7	1	2	0	-3	.	.	.
CCN(CC)c1ccc2cc(C(N)=O)c(=O)oc2c1	6	7	-2	8	9	15	.	.	.
COc1cc(-c2ccc3c(=O)c4ccccc4sc3c2)cc(OC)c1OC	.	.	17*	.	76*	11	20*	31*	49*	RORg DNA counter=>40
Cc1nc(SCC(=O)Nc2ccc(F)cc2)c(C#N)c(C)c1CC(=O)c1ccc(Br)cc1	.	-13	8.7*	4	70*	6	26*	35*	16
CC(C)C(=O)N1CCN(c2ccc(NC(=O)c3ccc(Cl)cc3Cl)cc2)CC1	7	-23	.	.	.	.	.	.	.
Cc1ccc2c(c1)C(c1ccccc1)=NNC(c1ccncc1)=N2	17	9	.	.	.	.	.	.	.
CCOC(=O)c1c(NC(=O)C2CC2)sc(C)c1CC	5	36	-2	1	3	12	.	.	.

Source: PubChem (several laboratories)
